# From PubChem BioAssay
# Shown is part of a subset that was picked to be rich in hits.
# KDM5B inhibitor: blocks human KDM5B histone demethylase activity; Q9UGL1; KDM5B demethylase, FDH-coupled NADH fluorescence (FDH is formaldehyde dehydrogenase); Potency, µM (titrated, usually from 57.7 µM), most hits filed as inhibitors; 2.6% of 220,000 active; active = well fitted inhibition curve with a large enough effect; also: 0% is about no effect; nearly all actives have a fitted effect of over 70% in size
#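 Coupled FDH/NAD⁺ fluorescence readout. KDM5BΔAP 200 nM final; compound titration, 10 min RT preincubation; substrate mix 12.5 µM H3K4me3, 25 µM 2-OG, 50 µM Fe(II), 100 µM ascorbate, 0.25 mM NAD⁺, 0.25 U/mL FDH; ΔRFU over 30 min.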
# * = called active by the depositor; i = inactive. Potency is read from the fitted curve at half-maximal effect.
SMILES,KDM5B inhibitor
COc1cc2c(cc1CN1CCN(c3ccc(C#N)cc3)C(=O)C1)CCC2,32µM*
CCCCCCCCOc1ccc(/C=C(/C#N)c2nc3ccccc3[nH]2)cc1,i
COc1ccc(NC(=O)[C@@H]2C[C@@H](c3cccc(C(F)(F)F)c3)N(C)C2)cc1OC,i
Nn1c(SCc2ncc(-c3ccccc3)o2)nnc1-c1ccccc1F,i
O=C(Nc1cccnc1)c1ccc2c(c1)OCCN(c1cccc(OC(F)(F)F)c1)C2,i
CC(C)NC(=O)NC(=O)CSc1nc2ccccc2c(=O)n1C1CC1,i
COCCNC(=O)c1nn(-c2ccc(C)cc2)c(=O)c2c1c1ccccc1n2C,i
CC1(CCCCc2ccccc2)COc2ccc(C(=O)NCc3ccncc3)cc2N1 (stereo not given),32µM*
COc1ccccc1C(=O)Nc1ccc(-c2nc3ncccc3o2)cc1,i
COCCN1CCCC2(CCN(c3nc(C)nc4sccc34)C2)C1=O (stereo not given),i
Cc1cccc(OCC(=O)NCCn2ccn3nc(-c4ccc(C)c(C)c4)cc3c2=O)c1,i
OC12CC3CC(C1)CC(NCc1ccccc1)(C3)C2,i
O=C(OCc1ccc(I)cc1)c1ccc([N+](=O)[O-])cc1,i
Cc1cnc2c(S(=O)(=O)NC(C3CC3)C3CC3)cccc2c1,i
COc1cccc(CNC(=O)C(=O)c2c[nH]c3ccccc23)c1,i
Cc1ccc(S(=O)(=O)c2nnn3c2nc(NCCCOC(C)C)c2ccccc23)cc1,i
Cc1cccc2cc(CN(Cc3ccccc3)C(=O)C(C)C)c(=O)[nH]c12,i
CN(C)c1c(F)cc(C(=O)NCc2ccccc2)cc1F,i
O=C(Cc1ccccc1F)N1CCC2(CC1)CN(c1ccncn1)CC2CO (stereo not given),i
COCCN(C)C[C@@H]1CN(C(=O)c2cnc(SC)nc2)C[C@@H]1CO,i
O=C(Nc1ccc(F)cc1)N1CCC(O)(c2csc(CN3CCN(c4ccccn4)CC3)n2)CC1,i
COc1ccc(S(=O)(=O)N2CCCCC2)cc1NC(=O)Cc1cccs1,i
CCOc1cc(C(=O)NC2CCN(c3cc(-c4ccc(OC)cc4)[nH]n3)C2)cc(OCC)c1OCC (stereo not given),i
Cc1ccccc1NC(=O)C(C)Sc1ncnc2ccccc12 (stereo not given),i
COCCOc1ccnc(-c2noc([C@@H]3CCCN3Cc3cccc(OC(F)(F)F)c3)n2)c1,i
SMILES,KDM5B inhibitor
CC1(CCCCc2ccccc2)COc2ccc(C(=O)Nc3cccnc3)cc2N1 (stereo not given),28µM*
CC1=C/C(=N/N=C(c2ccccc2)c2ccccc2)CC1,i
CCC1CCCCN1C(=O)Cn1c(=O)n(Cc2ccc3c(c2)OCO3)c(=O)c2sccc21 (stereo not given),i
O=C(O)CN1C(=O)S/C(=C\c2cn(CC(=O)N3CCOCC3)c3ccccc23)C1=O,i
CN1CCC2(CCC1=O)CN(Cc1cccc(Cl)c1Cl)CCN2C (stereo not given),i
O=C(/C=C/Nc1ccc(Cl)cc1C(F)(F)F)c1ccc(Br)cc1,i
CC(=O)N1CCN(c2nc(-c3c(C)noc3C)cc3cc(C(C)C)oc23)CC1,i
O=C(O)C(c1c[nH]c2ccc(Cl)cc12)N1CCN(CCNc2cc(=O)oc3ccccc23)CC1 (stereo not given),i
COc1ccc(Cl)cc1NC(=O)CCc1ncc(-c2ccc(F)cc2F)o1,i
COC(=O)C1CCN(Cc2cc(=O)oc3ccc(O)cc23)CC1,i
CCn1ccnc1C1CCN(c2nc3ccccc3s2)CC1,i
C=CCO[C@@H]1C[C@H]2C(=O)Nc3ccc(-c4ccc(OC)cc4)cc3C(=O)N2C1,35µM*
Nc1ncc(C(=O)N[C@@H]2CC[C@@H](N)C2)c(-c2ccccc2)n1,22µM*
COc1ccc(-c2c(NC(=O)c3cccc([N+](=O)[O-])c3)oc3c(C)cccc3c2=O)cc1OC,i
CCC(C)(C)c1ccc(O)c(-c2csc(N)n2)c1,i
Cc1ccccc1C1=NN(C(=O)CCC(=O)O)C(c2ccc3nccnc3c2)C1 (stereo not given),i
COc1ccc(NC(=O)N2CCCC(Cn3c(C4CC4)nc4cccnc43)C2)cc1Cl (stereo not given),i
Cc1nn2c(c1-c1ccccc1-c1ccccc1)N(C(=O)c1ccnn1C)CCC2,i
COc1ccc(OCC2(C)COc3ccc(C(=O)Nc4ccc(OC)nc4)cc3N2)cc1 (stereo not given),40µM*
COc1ccccc1C(=O)Nc1ccc2oc(=O)ccc2c1,i
Cn1c(-c2ccc(CN3CCc4[nH]cnc4C3C(=O)O)o2)nc2ccccc21 (stereo not given),28µM*
CN1C(=O)CC[C@]2(C(=O)NCc3cccc(Cl)c3)CCCC[C@@H]12,i
S=C(NCCC(c1ccccc1)c1ccccc1)Nc1ccc(Nc2ccccc2)cc1,i
Cc1ncsc1C(=O)N(Cc1cccs1)C1CC1,i
COc1ccccc1C(C1=C(O)CC(C)(C)CC1=O)C1=C(O)CC(C)(C)CC1=O,i
SMILES,KDM5B inhibitor
CC(C)(C)c1nc(CSc2n[nH]c(-c3ccccc3F)n2)no1,i
O=C(NC1C[C@H]2CC[C@@H](C1)N2C(=O)C1(c2ccccc2)CC1)c1ccc(F)cc1 (stereo not given in full),i
COc1ccc(-c2ccc3nnc(CNC(=O)c4cccn4C)n3n2)cc1,28µM*
COc1ccc(NC(=O)c2ccc3c(c2)NC(C)(COCC2CC2)CO3)cc1OC (stereo not given),i
C=CCNC(=O)N1CCOC(CN(CC(C)C)C(=O)c2cccc(OC)c2)C1 (stereo not given),i
CN1C(=O)Cc2cc(C(=O)NC3CCCCCC3)ccc21,i
Cc1ccccc1CNC(=O)COc1ccc(-c2nc(C(C)C)no2)cc1,i
Cc1ccccc1NS(=O)(=O)c1ccc(C)c(C(=O)N(C)Cc2ccccc2)c1,i
CCCCNC(=O)CNC(=O)c1nn(-c2ccc(OC)cc2)c(=O)c2ccccc12,i
Cc1oc2cc(OCC(=O)N3CCCC3)ccc2c(=O)c1Oc1ccccc1,i
COc1cccc(-c2cc(C(=O)NCc3c(C)cc(C)[nH]c3=O)c3c(c2)N(C(C)C)CCO3)c1OC,28µM*
CCc1ccc(CNC(=O)C2CCN(c3cc(C(F)(F)F)ncn3)CC2)cc1,28µM*
O=C([C@@H]1C[C@H](Oc2cccnc2)CN1C(=O)NCCc1ccccc1)N1CCOCC1,i
CN(C(=O)COc1ccc2c(=O)c(Oc3ccccc3)coc2c1)c1ccccc1,i
O=C1c2cnc(-c3ccoc3)nc2OCCN1Cc1ccc(F)cc1F,35µM*
NC1CCC(n2cc(C(=O)N3CCC(Nc4ccccn4)CC3)nn2)CC1 (stereo not given),i
CCCNC(=O)N(C1CCOCC1)C1CCN(C(=O)Cc2ccccc2F)CC1,i
COCCOC1CN(C2CCN(C(=O)c3ccc(OC)cc3)CC2)C12CCCCC2 (stereo not given),i
CCOC(=O)C(NC(=O)CC)C(OC(=O)CC)c1ccccc1 (stereo not given),i
COc1ccccc1CN1CCNc2cc(-c3ccnc(C)c3)ncc2C1,i
COc1ccc(OC)c(S(=O)(=O)Nc2ccc(-c3cn4ccc(C)nc4n3)cc2)c1,i
O=C1Cc2c(-c3ccc(N4CCOCC4)cc3)n[nH]c2CN1CCc1ccncc1,22µM*
COc1ccccc1C(=O)NCc1nnc2cc(-c3nc(C(C)C)no3)ccn12,22µM*
O=C1Nc2ccc(/C=C/c3ccccc3)cc2C(=O)N2C[C@H](O)C[C@@H]12,28µM*
CCC(C(=O)NC1CCCCC1)n1c(SCc2cccc(F)c2)nc2ccncc21 (stereo not given),i
CNC(=O)[C@@H]1CN(C(=O)c2cnc[nH]2)C[C@H]1COC,i
